In PubChem BioAssay (NCATS) one finds Potency data, which are given here for 20 compounds.

The test system of one test is UISO. Briefly: qHTS assay to identify novel small-molecules to repurpose for Merkel cell carcinoma treatment (AID 1296009). Note: nearly all actives have a fitted effect of over 60% in size. Particulars: MCC and control cell lines, CellTiter-Glo viability, 72 h; series mostly up to 46 µM. The gist of the method:
(§1)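 Cell viability, measured as CellTiter-Glo luminescence, was normalized between DMSO and no-cell wells. The cells had been exposed to 8- or 11-point compound dilutions for 72 hr at 37 degree celsius.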
(Quantitative high-throughput screening tests each substance at several concentrations.)

The next test concerns WaGa. Described as above. Particulars: MCC and control cell lines, CellTiter-Glo viability, 72 h; series mostly up to 46 µM. The gist of the method: as §1
A general note: In ATP-based viability assays light output follows the ATP content of the culture.

A further test relates to C33A. Briefly: Primary qHTS to identify gynecologic anti-cancer compounds using libraries of approved drugs and bioactive compounds (AID 1345084). Note: nearly all actives have a fitted effect of over 55% in size. Particulars: Gynecologic cancer cell panel viability, ATPlite luminescence, 48 h; series mostly up to 57.5 µM. The gist of the method:
(§2)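 Cell viability after 48 h drug treatment, ATPlite luminescence readout; five doses.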

In the next test the test system is CAOV3. Described as above. Particulars: Gynecologic cancer cell panel viability, ATPlite luminescence, 48 h; series mostly up to 57.5 µM. An outline of the steps:
as §2

In a further test the test system is CASKI. Described as above. Particulars: Gynecologic cancer cell panel viability, ATPlite luminescence, 48 h; series mostly up to 57.5 µM. The gist of the method: as §2
In a further test the test system is Es-2. Described as above. Particulars: Gynecologic cancer cell panel viability, ATPlite luminescence, 48 h; series mostly up to 57.5 µM. An outline of the steps:
as §2

For another test, the system named is HeLa. Described as above. Particulars: Gynecologic cancer cell panel viability, ATPlite luminescence, 48 h; series mostly up to 57.5 µM. An outline of the steps: as §2
Another test relates to Hek293T. Described as above. Particulars: Gynecologic cancer cell panel viability, ATPlite luminescence, 48 h, control line for the selectivity index; series mostly up to 57.5 µM. The gist of the method: as §2
The next test deals with JEG-3. The description is as above. Particulars: Gynecologic cancer cell panel viability, ATPlite luminescence, 48 h; series mostly up to 57.5 µM. The gist of the method:
as §2

Inconclusive results are not listed. Activity calls are given as the source filed them. Calls come from the whole dose curve; as a rule, active = well fitted curve in the direction sought with a large enough effect; inconclusive = small, poorly fitted or top-dose-only effect, or another doubt; inactive = no such curve, though single readings can be large; an effect the other way counts as inactive or inconclusive.
Potency is the fitted concentration of half-maximal effect.

As for `CCn1nc(C(=O)O)c(=O)c2cc3c(cc21)OCO3`, the Potency entry in the test with UISO, in the test on WaGa, with C33A, with CAOV3, in the test with CASKI and in the test with Es-2 was “inactive” in each case. Also, the Potency entry with HeLa, with Hek293T and with JEG-3 was “inactive” throughout.

For the compound `CNCCC(Oc1ccccc1OC)c1ccccc1` (stereo not given), the Potency result in the test on UISO, with WaGa, with C33A, with CASKI, with Es-2 and with HeLa was “inactive” in each case. The Potency result in the test with Hek293T and in the test on JEG-3 was “inactive” throughout.

As to `CCO/C([O-])=N/c1c[n+](N2CCOCC2)no1`, the Potency result in the test with UISO, with WaGa, in the test with C33A, in the test on CAOV3, with CASKI and in the test with Es-2 was “inactive” throughout. Further, the Potency entry in the test on HeLa, in the test on Hek293T and in the test on JEG-3 was “inactive” in each case.

As to `Nc1ncn([C@@H]2O[C@H](CO)[C@@H](O)[C@H]2O)c(=O)n1`, the Potency is 9.44 µM (active) in the test on UISO, 16.8 µM (active) with WaGa, 3.98 µM (active) in the test with Es-2 and 10 µM (active) with JEG-3.

`C=CCc1ccccc1OCC(O)CNC(C)C` (stereo not given): the Potency result in the test on UISO, in the test with WaGa, with C33A, in the test on CASKI, with Es-2 and in the test with HeLa was “inactive” throughout. The Potency result in the test on Hek293T and in the test with JEG-3 was “inactive” throughout.

`CCOC(=O)C1=C(C)NC(C)=C(C(=O)OC)C1c1cccc([N+](=O)[O-])c1` (stereo not given): the Potency result in the test on UISO, in the test on WaGa, with C33A, with CASKI, in the test on Es-2 and in the test with HeLa was “inactive” each time. The Potency entry in the test on Hek293T and with JEG-3 was “inactive” each time.

Turning to `CC(=O)[C@]1(O)Cc2c(O)c3c(c(O)c2[C@@H](O[C@H]2C[C@H](N)[C@H](O)[C@H](C)O2)C1)C(=O)c1ccccc1C3=O`, the Potency in the test with UISO was 0.422 µM (active); in the test with WaGa, 0.106 µM (active); with C33A, 0.501 µM (active); with CASKI, 1 µM (active); with Es-2, 1 µM (active); with HeLa, 7.08 µM (active). The Potency with Hek293T is 708 nM (active).

As to `CC[N+](C)(C)c1cccc(O)c1`, the Potency entry in the test on C33A, with CAOV3, with CASKI, in the test on Es-2, in the test on HeLa and in the test with Hek293T was “inactive” in each case. For the same compound, the Potency result in the test on JEG-3 is “inactive”.

As for `COC(=O)C1=C(C)NC(C)=C(C(=O)OCCN(C)Cc2ccccc2)C1c1cccc([N+](=O)[O-])c1` (stereo not given), the Potency in the test with UISO is 23.7 µM (active). For the same compound, the Potency entry with C33A, with CASKI, in the test with Es-2 and in the test with JEG-3 was “inactive” throughout.

For `COC(=O)C1=C(C)NC(C)=C(C(=O)OC(C)(C)CN(C)CCC(c2ccccc2)c2ccccc2)C1c1cccc([N+](=O)[O-])c1` (stereo not given), the Potency result in the test with C33A, in the test with CAOV3, in the test on CASKI, with Es-2, with Hek293T and in the test on JEG-3 was “inactive” in each case.

Consider `Nc1c2c(nc3ccccc13)CCCC2O` (stereo not given), for which the Potency entry in the test on WaGa, with C33A, with CAOV3, in the test on CASKI, with Es-2 and in the test on HeLa was “inactive” each time. Besides, the Potency entry with Hek293T and with JEG-3 was “inactive” in each case.

Regarding `COc1ccc2c(c1OC)C(=O)O[C@@H]2[C@H]1c2c(cc3c(c2OC)OCO3)CCN1C`, the Potency result in the test with C33A, in the test on Es-2, in the test on HeLa, in the test with Hek293T and in the test on JEG-3 was “inactive” in each case.

On to `c1cc(CN2CCCCC2)cc(OCCCNc2nc3ccccc3s2)c1`, for which the Potency result with C33A, with CAOV3, in the test on CASKI, in the test with Es-2, in the test with HeLa and in the test on JEG-3 was “inactive” in each case.

With `CC1=C(C)C(=O)C(CCCCC#CCCCC#CCO)=C(C)C1=O`, the Potency in the test on WaGa was 21.1 µM (active). For the same compound, the Potency result in the test on CAOV3, with CASKI, with Es-2, in the test with HeLa and in the test with JEG-3 was “inactive” throughout.

With `Nc1nc(N)c2nc(-c3ccccc3)c(N)nc2n1`, the Potency with WaGa is 26.6 µM (active); in the test on C33A it was 10 µM (active); with Es-2, 15.8 µM (active). In addition, the Potency entry with HeLa and in the test on JEG-3 was “inactive” throughout.

As for `CCOC(=O)C1=C(C)NC(C)=C(C(=O)OC)C1c1cccc(Cl)c1Cl` (stereo not given), the Potency entry with UISO, in the test with C33A, in the test with CAOV3, in the test with CASKI, with Es-2 and with Hek293T was “inactive” throughout. For the same compound, the Potency result in the test on JEG-3 was “inactive”.

As to `Cc1nnc(SCC2=C(C(=O)O)N3C(=O)[C@@H](NC(=O)Cn4cnnn4)[C@H]3SC2)s1`, the Potency result in the test with UISO, in the test with C33A, in the test on CAOV3, in the test with CASKI, in the test on Es-2 and in the test on HeLa was “inactive” throughout. Also, the Potency result with Hek293T and with JEG-3 was “inactive” throughout.

Take `CCC(=O)c1ccc2c(c1)N(CCCN(C)C)c1ccccc1S2`: the Potency entry in the test on C33A, in the test on CASKI, with Es-2, in the test with HeLa, in the test on Hek293T and with JEG-3 was “inactive” in each case.

As to `COCCCC/C(=N\OCCN)c1ccc(C(F)(F)F)cc1`, the Potency result with Hek293T and in the test on JEG-3 was “inactive” throughout.

As to `C[N+](C)(C)CCCCCCCCCC[N+](C)(C)C`, the Potency entry with C33A, in the test on CASKI, with Es-2, with HeLa, in the test with Hek293T and with JEG-3 was “inactive” throughout.
